Screens from PubChem BioAssay.
An excerpt weighted towards active compounds, which were near 2.1% of everything screened.
Abeta rescue: qHTS for compounds that reverse cellular toxicity of Amyloid beta (A-beta) peptide in yeast: Primary Screen. Potency, µM (doses to about 46.1 µM), usual class: activators. yeast expressing A-beta42, growth rescue, OD600, 48 h; response scale: 0% DMSO, 100% iron-clioquinol control. 0.063% of 410,000 active. AID 1347071, 2019; also: nearly all actives have a fitted effect of over 55% in size
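Growth rescue measured by 600 nm absorbance after 48 h yeast culture at 30 C with compound. Values normalized between DMSO and an equimolar ferric chloride plus clioquinol control.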
FUS yeast rescue: qHTS for Suppressors of FUS Proteinopathy: Primary screen using FUS-linked yeast assay; S. cerevisiae FUS-expressing, growth rescue, OD600, 24 h; Potency, µM (highest dose often 76.6 µM), usual class: activators; 0.24% of 390,000 active; AID 1347120, 2019;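 also: plate controls were DMSO vehicle for no effect and reference control for full effect; nearly all actives have a fitted effect of over 55% in size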
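Yeast FUS proteinopathy model; galactose-induced FUS (2%), starting OD 0.005. Cpds in dilution series, 24hr, 30C, 99% humidity. Abs 600 nm growth. Pos ctrl CP55940 (top 92uM final); neg ctrl DMSO.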
aSyn rescue: qHTS of alpha-syn Inhibitors; Yeast expressing alpha-synuclein, growth rescue, BacTiter-Glo, 24 h; AID 652106, 2013; 0.14% of 370,000 active; Potency, µM (series often up to 46.1 µM), for the others: at the top dose growth rescue (activation), usual class: activators; also: % of control where 0% means no effect; nearly all actives have a fitted effect of over 65% in size
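Rescue of yeast growth: cells expressing toxic alpha-synuclein, induced in galactose at OD600 0.02, incubated with compound 24 h at 30 C. ATP luminescence quantified growth; inhibitors of toxicity appear as activators.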
TDP-43 yeast inh: qHTS of TDP-43 Inhibitors | TDP-43 expressing yeast growth rescue, BacTiter-Glo, 24 h | Potency, µM (doses to about 46.1 µM), for inactives: at the top dose growth rescue (activation), hits mostly activators | 1.8% of 410,000 active | AID 652104, 2013; also: % of control where 0% means no effect; nearly all actives have a fitted effect of over 50% in size
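In this qHTS, compounds that restore growth of yeast expressing TDP-43 appear as activators. Cells (OD600=0.02, galactose medium, raffinose-pregrown) are incubated with compound 24 hr at 30 deg C and growth is quantified by BacTiter-Glo.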
* hit, by the source's call; i = inactive; ? = inconclusive; . = not tested or not shown; [ ] = dose if it differs, or a comment. Calls follow the shape of the dose curve; as a rule, active = well fitted curve in the direction sought with a large enough effect; inconclusive = small, poorly fitted or top-dose-only effect, or another doubt; inactive = no such curve, though single readings can be large; an effect the other way counts as inactive or inconclusive. Potency is read from the fitted curve at half-maximal effect.

SMILES	Abeta rescue	FUS yeast rescue	aSyn rescue	TDP-43 yeast inh
O=C1Nc2ccccc2C(=O)C1(Cl)Cc1ccccc1 (configuration not stated)	i	i	-52%	35µM*
Cc1nc([N+](=O)[O-])c(Br)n1CC(=O)c1ccc(Br)cc1	i	i	7%	11µM*
Cc1ccccc1OCC(O)CN1C(=O)c2ccccc2C1=O (configuration not stated)	i	i	10%	30%
CC(=O)N1c2ccccc2C(=O)C1N1CCN(c2ccccc2F)CC1 (configuration not stated)	?	i	.	35µM*
Cc1ccc(NC(=O)Cc2sc(C)nc2-c2ccc(C)cc2)cc1	i	.	6%	-8%
Cc1ccc(Nc2nc(N/N=C/c3c[nH]c4ccccc34)nc(N3CCOCC3)n2)cc1	?	?	19%	?
CCc1nnc(NC(=S)Nc2ccccc2)s1	?	i	-9%	13µM*
COc1ccc(N2CCN(C(=O)c3ccc4c(c3)N(Cc3cc(C)ccc3C)C(=O)c3ccccc3S4=O)CC2)cc1 (configuration not stated)	i	i	.	23%
Cc1ccccc1-c1nnc(C2CCN(S(=O)(=O)c3ccc(Cl)cc3)CC2)o1	i	i	.	13%[9.22 µM]
COC(=O)c1ccccc1NC(=O)/C=N/O	i	i	6%	23%
N#Cc1ccc(C2=CC(=O)C[C@H](c3ccc(F)cc3)C2)cc1	i	i	5%	?
O=C(N/N=C/C(Br)=C/c1ccccc1)C1CC1	i	i	10%	22µM*
Cc1ccc(CSCCC(=O)NCc2ccc(F)cc2Cl)cc1	i	i	.	22µM*
COc1ccc2cc3cc(C(=O)NCCN4CCc5ccccc5C4)oc3nc2c1	i	i	25µM*	11µM*
Cc1cc2cc3c(cc2nc1SCC(=O)N1CCCC1)OCCO3	i	i	3%	18µM*
COc1cccc(C2C=C(c3ccccc3)Nc3c(C(=O)Nc4ccccc4)cnn32)c1OC (configuration not stated)	i	i	.	1%
CCOC(=O)C1=C(C)NC(C)=C(C(=O)OC)C1c1cccc([N+](=O)[O-])c1 (configuration not stated)	i	i	20%	35µM*
Cc1ccc2oc(/N=C(\N)NC(=O)C3CC3)nc2c1	i	i	-28%	20µM*
O=C(NCC(F)(F)F)c1cc2c(c(-c3cccc(-c4ccccc4F)c3)n1)[C@H](CCO)N(C(=O)CC1CC1)C2	i	?	11%	21%
COc1ccc(OC)c(-c2nn(-c3ccccc3)cc2C(=O)N2CCc3ccccc3C2)c1	i	?	-2%[1.84 µM]	13µM*
CC(C)NC(=O)C1CCN(C2CCN(C(=O)C3=CCCC3)CC2)CC1	i	i	5%	14%
O=C(OCn1ncc(Cl)c(Cl)c1=O)c1ccc(C(F)(F)F)cc1	i	i	-17%	4µM*
CCOc1cccc(-c2cc(C(=O)N3N=C(C)CC3(O)C(F)F)c3ccccc3n2)c1 (configuration not stated)	i	i	5%	18µM*
CCC(C)Sc1ccc([C@@H]2[C@@H]3C(=O)N(CC)C(=O)[C@@H]3[C@]3(C(=O)OC)CCCCN23)cc1OC (some centres not stated)	i	?	15%	35µM*
CCn1nc(C(=O)Nc2nc(-c3ccccn3)cs2)c2ccccc2c1=O	i	i	-16%	?
SMILES	Abeta rescue	FUS yeast rescue	aSyn rescue	TDP-43 yeast inh
CCCCN1C(C(=O)c2ccccc2)=C(OC(=O)CC)c2ccccc2S1(=O)=O	i	i	.	22µM*
Cc1c(C(=O)Nc2ccc(F)cc2)nnn1-c1cccc(C(F)(F)F)c1	i	i	5%	?
COc1ccc(Nc2ncnc3c2cnn3Cc2ccccc2)cc1OC	i	i	-8%	-22%
CCNC(=O)c1ccc(CSc2nc3ccccc3s2)cc1	i	i	8%	14µM*
Cc1coc2cc3oc(=O)c(CC(=O)N4CCCCC4)c(C)c3cc12	i	i	.	10%
Cn1nnc(NC(=S)NC(=O)c2ccc3ccccc3c2)n1	i	i	-2%	?
Cc1ccc(CN2C(=O)CCC2C(=O)NCc2ccc3c(c2)OCO3)cc1 (configuration not stated)	i	i	-3%	-6%
Cc1cc(C)c(S(=O)(=O)NCc2ccc3c(c2)OCO3)c(C)c1	i	i	2%	18µM*
Cc1cc(N)n2ncc(-c3ccc(F)cc3)c2n1	i	i	3%	19%
